Screening data (PubChem BioAssay)
TbREL1 inh – TbREL1 inhibition, primary screen. TbREL1 RNA ligation, FRET fluorescence. inhibition, % at 9.66 µM. hit rate 0.49% among 89,000. AID 1117264;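 active means inhibition above the mean inhibition across all screened compounds plus 3 SD, cut at about 11% in these data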
Target sequence (P86926 whole entry, looked up): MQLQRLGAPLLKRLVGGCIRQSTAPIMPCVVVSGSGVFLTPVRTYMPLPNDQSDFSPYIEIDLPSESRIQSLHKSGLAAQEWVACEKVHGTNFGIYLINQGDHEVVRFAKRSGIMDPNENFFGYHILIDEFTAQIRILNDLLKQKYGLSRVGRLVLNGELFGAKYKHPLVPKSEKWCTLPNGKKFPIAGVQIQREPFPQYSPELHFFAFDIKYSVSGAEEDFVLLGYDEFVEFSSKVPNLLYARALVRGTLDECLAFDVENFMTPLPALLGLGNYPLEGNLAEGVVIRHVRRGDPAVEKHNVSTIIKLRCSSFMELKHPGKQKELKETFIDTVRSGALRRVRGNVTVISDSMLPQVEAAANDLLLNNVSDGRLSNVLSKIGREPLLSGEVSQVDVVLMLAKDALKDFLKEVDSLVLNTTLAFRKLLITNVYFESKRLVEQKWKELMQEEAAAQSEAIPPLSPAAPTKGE
TbREL1 confirm – TbREL1 inhibition, confirmation; shares compounds with TbREL1 inh; hit rate 37% among 390; inhibition, % at 9.66 µM; TbREL1 RNA ligation, FRET fluorescence;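 active means mean inhibition across replicates above a set limit taken from the earlier primary screen, cut at about 11% in these data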
Numbers stand for hits; n = inactive. The entries come from a sample that favours hits as a whole.

SMILES | TbREL1 inh | others
COc1ccc(OC)c(S(=O)(=O)n2c(CN3CCOCC3)nc3ccccc32)c1 | n
O=C(/C=C/c1ccc(Cl)cc1)NCCc1ccccc1 | n
CCC[C@H]1[C@@H](OC(=O)NCc2cccs2)CC[C@@]23CCCN2C(=O)CCC[C@@H]13 | n
NS(=O)(=O)c1ccc(NC(=O)c2cc(=O)c3ccccc3o2)cc1 | n
O=C(Nc1ccc(F)cc1)N1CCCN(c2ccc(C(F)(F)F)cn2)CC1 | 25 | TbREL1 confirm=n
NC(=O)C1CCN(c2ccnc(Cl)n2)CC1 | n
COC(=O)C1=C(C)N(Cc2ccccc2C(F)(F)F)C(=NCc2ccc(C(F)(F)F)cc2)NC1c1cccc(F)c1 (stereo not given) | 14 | TbREL1 confirm=22
Cc1ccc(-n2c(Cc3cccs3)nnc2SCC(=O)Nc2cccc3ccccc23)cc1 | n
Cc1onc(-c2ccccc2)c1C(=O)NC(C)C | n
COC(=O)C1=C(C)N(Cc2ccccc2)C(=NCc2ccco2)N[C@H]1c1cccc(F)c1 | n
Cc1ccc(-n2c(Cc3cccs3)nnc2SCc2ccc(Br)cc2)cc1 | n
COc1ccc(-n2c(SCC(=O)N/N=C(/C)c3cccc(O)c3)nc3ccccc3c2=O)cc1 | n
COC(=O)CSc1nnc(-c2n[nH]c3c2CCC3)n1N | n
C[C@H]1[C@@H](OC(=O)N2CCN(c3ccccc3)CC2)CC[C@@]23CCCN2C(=O)CCC[C@@H]13 | n
Nc1cccc(S(=O)(=O)c2cccc(N)c2)c1 | n
Nn1c(SCC(=O)Nc2c(Cl)cccc2Cl)nncc1=O | n
O=C(NCCO)[C@H](Cc1ccccc1)NC1(C(=O)NCCN2CCOCC2)CCCCC1 | n
Cc1cc(Nc2cc(Cl)cc(Cl)c2)cc(=O)n1-c1cc(Cl)cc(Cl)c1 | n
O=C(CN1C(=O)c2ccc([N+](=O)[O-])cc2C1=O)NCc1ccco1 | 12 | TbREL1 confirm=n
O=C(CCS(=O)(=O)c1ccccc1)Nc1ccc(F)cc1F | n
O=C(NC1CCCC1)C1CCN(S(=O)(=O)c2cccc3cccnc23)CC1 | n
O=C(CSc1nc2ccccc2n1Cc1ccccc1)NN=Cc1c[nH]c2ccccc12 | n
COC(=O)C1=C(C)N(Cc2ccccc2C(F)(F)F)C(=NCc2ccc3c(c2)OCO3)NC1c1cccc(F)c1 (stereo not given) | 13 | TbREL1 confirm=18
COc1cccc(Nc2cc(C)nc3ccccc23)c1 | n
O=C(c1sc2cc([N+](=O)[O-])ccc2c1Cl)N1CCCCC1 | n
SMILES | TbREL1 inh | others
O=C(NCc1ccco1)C1CCCN(c2ncccn2)C1 (stereo not given) | n
O=C(CSc1nnc(-c2ccccc2)n1Cc1ccco1)Nc1ccc(OCc2ccccc2)cc1 | n
Cc1ccc(N2C(=O)/C(=C\c3ccco3)SC2=S)cc1 | n
COc1cc2nc(N(CCCN(C)C)C(=O)c3ccc(S(=O)(=O)N4CCc5ccccc5C4)cc3)sc2cc1OC | n
Cc1onc(-c2ccccc2)c1C(=O)N(C)CCc1ccccn1 | n
COc1cccc(N2CCN(CC(=O)NCc3ccc(F)cc3)CC2)c1 | n
CCC[C@H]1[C@@H](NC(=O)c2ccc(OC)cc2)CC[C@@]23CCCN2C(=O)CCC[C@@H]13 | n
CCOc1ccc(NC(=O)CSc2nncc(=O)n2N)cc1 | 11 | TbREL1 confirm=n
Cc1ccc(OCc2nnc(SCC(=O)Nc3ccc(S(=O)(=O)Nc4cc(C)nc(C)n4)cc3)n2Cc2ccco2)cc1 | n
Cc1ccc(S(=O)(=O)N2CCN=C2SCc2ccc(Cl)c(Cl)c2)cc1 | n
Cc1ccc(N(C)S(=O)(=O)c2c[nH]c3ccc([N+](=O)[O-])cc23)cc1 | 14 | TbREL1 confirm=n
O=C(CSc1nc2sc3c(c2c(=O)n1-c1ccc(Cl)cc1)CCC3)Nc1ccc(C(=O)O)cc1 | n
CC1=C[C@]2(CN(CC3CC3)C3=N[C@H](c4ccccc4)CC(=O)N32)n2c(=O)n(-c3ccccc3)c(=O)n2C1 | n
COC(=O)C1=C(C)N(Cc2ccc(C(F)(F)F)cc2)C(=NCc2ccccc2C(F)(F)F)NC1c1ccc(F)cc1 (stereo not given) | 14 | TbREL1 confirm=14
C=CCN(C)C(C#Cc1ccccc1)Cc1ccccc1 (stereo not given) | n
Cn1c(=O)oc2cc(S(=O)(=O)N3CCN(CCO)CC3)ccc21 | n
COc1ccc2[nH]c3c(c2c1)CCN[C@]31C(=O)N(C)c2ccccc21 | n
O=C(CN1C(=O)CCSc2ccccc21)Nc1ccc(Cl)c(Cl)c1 | n
O=C(COc1ccc(F)c(Cl)c1)N[C@H]1CCCN(CC2CC2)C1 | n
COc1cccc(NC(=O)NC2CCCCN(Cc3ccc(C)cc3)C2=O)c1 (stereo not given) | n
COC(=O)C1=C(C)N(Cc2ccccc2C(F)(F)F)C(=NCc2ccc3c(c2)OCO3)NC1c1cccc(Cl)c1 (stereo not given) | 14 | TbREL1 confirm=14
CC(=O)NS(=O)(=O)c1ccc(NC(=O)/C=C/c2ccco2)cc1 | 15 | TbREL1 confirm=12
CN(C)c1cccc(-c2cnc(N3CCC(C(N)=O)CC3)nc2)c1 | n
Cc1c(NC(=O)CN2C(=O)c3ccc([N+](=O)[O-])cc3C2=O)c(=O)n(-c2ccccc2)n1C | n
O=C(O)c1ccccc1-c1ccc(C=c2sc3nc4cc(Br)cnc4n3c2=O)o1 | 45 | TbREL1 confirm=48
SMILES | TbREL1 inh | others
Cc1cc(Cl)c(OCCCNCc2ccccc2)c(Br)c1 | 12 | TbREL1 confirm=11
CN(C)CCN(C(=O)c1ccc2c(c1)CCCC2)c1nc2c(F)cccc2s1 | n
COc1cc(CN(CCN(C)C)Cc2ccccc2)ccc1OCc1ccccc1 | 16 | TbREL1 confirm=12
O=S(=O)(c1ccccc1F)N1CCC(c2nc3ccccc3o2)CC1 | n
COC(=O)[C@]12C[C@H](CC(=O)N3CCCC3)C(=O)N(Cc3cccc4ccccc34)C1=C[C@H](C(C)(C)C)O[C@@H]2C | n
CCOC(=O)c1cc2c(C)n(-c3ccc(N(C)C)cc3)c(C)c2cc(C(=O)OCC)c1=O | n
C=CCN(C(=O)[C@@H](C1CC1)[C@@H](O)c1ccc2ccccc2c1)c1ccccc1 | n
CCCC1CCC2(CC1)CCC2OC(=S)Nc1cccc(C(F)(F)F)c1 (stereo not given) | n
O=C(Cc1cccs1)N/N=C/c1ccccn1 | n
Clc1ccc(-n2c(SCc3cccc4ccccc34)nnc2-c2ccccn2)cc1 | n
COc1cccc(/C=C/C(=O)OCC(=O)c2ccc3c(c2)NC(=O)CO3)c1OC | n
Cc1cc(=O)n(-c2ccc(C(=O)O)cc2)[nH]1 | n
CCN(Cc1ccccc1)S(=O)(=O)c1ccc(C(=O)N(CCCN(C)C)c2nc3cc(C)cc(C)c3s2)cc1 | 15 | TbREL1 confirm=n
CCC(NC(=O)c1cccc2c1C(=O)N(Cc1cccnc1)C2)c1ccccc1 (stereo not given) | n
O=C(Cn1nc(-c2ccccc2)c2ccccc21)Oc1ccccc1 | n
CC(C)c1c(Cl)c(O)c(-c2ccccc2)c(=O)n1-c1ccc(F)cc1 | 16.6 | TbREL1 confirm=13.3
COC(=O)C1=C(C)N(Cc2ccc(Cl)cc2)C(=S)NC1c1cccc(Br)c1 (stereo not given) | n
O=C(CSc1nnc(-c2ccncc2)n1-c1ccccc1)Nc1ccc2c(c1)OCCO2 | n
[S-]c1nnc(-c2ccc(Br)cc2)n1-c1ccccc1.[Zn+2] | 23 | TbREL1 confirm=17
